Measurements taken from the antibiotic and cytotoxicity screens of Wong et al. (2023).
Among all 39,000 compounds or so, about 3,300 (8.5%) were called active. This excerpt belongs to a sample that is enriched for actives.

Each compound was assayed on HepG2 (assay: cytotoxicity call (relative viability < 0.9)). Conditions: 10 µM.

| Compound | cytotoxicity call |
| --- | --- |
| COc1ccc2[nH]c(=O)[nH]c(=O)c2c1 | active |
| Cc1ccc(S(=O)(=O)Nc2ccc3c(c2)C(=O)N([C@@H](C)CO)C[C@H](C)[C@@H](CN(C)C(=O)NC2CCCCC2)OCCCC[C@H](C)O3)cc1 | active |
| Cc1cc(=O)n2nc(S(C)(=O)=O)nc2[nH]1 | inactive |
| O=C1C[C@H](N2C(=O)CCC2=O)[C@@H]2CO[C@@H]1O2 | inactive |
| C[C@H]1CN([C@@H](C)CO)C(=O)c2cc(NC(=O)Nc3ccc(F)cc3)ccc2O[C@@H]1CN(C)Cc1ccc(Oc2ccccc2)cc1 | active |
| C[C@H]1CN([C@@H](C)CO)C(=O)Cc2cc(NC(=O)NC3CCCCC3)ccc2O[C@H]1CN(C)Cc1ccc(Oc2ccccc2)cc1 | active |
| O=c1[nH]c(=O)n([C@@H]2C[C@@H](O)[C@@H](CO)O2)cc1F | inactive |
| CN1CCC(OC(c2ccccc2)c2ccccc2)CC1.Cl | inactive |
| C[C@H](CO)N1C[C@H](C)[C@@H](CN(C)Cc2ccccc2)Oc2ccc(NC(=O)CCCCCC(=O)Nc3ccccc3N)cc2C1=O | inactive |
| N=C(N)SC=CC(=O)O | inactive |
| Cc1ccc(S(=O)(=O)Nc2ccc3c(c2)C(=O)N([C@@H](C)CO)C[C@@H](C)[C@@H](CN(C)C(=O)C2CCCCC2)OCCCC[C@H](C)O3)cc1 | inactive |
| C[C@H](CO)N1C[C@H](C)[C@H](CN(C)C(=O)c2cccnc2)Oc2cc(C#CC3(O)CCCC3)ccc2S1(=O)=O | inactive |
| COc1ccc(S(=O)(=O)N(C)C[C@@H]2Oc3ccc(NC(=O)Nc4cccc5ccccc45)cc3C(=O)N([C@H](C)CO)C[C@@H]2C)cc1 | inactive |
| C[C@H](CO)N1C[C@H](C)[C@H](CN(C)C(=O)c2ccc3c(c2)OCO3)Oc2ncc(C3=CCCC3)cc2C1=O | inactive |
| C[C@@H]1CCCCO[C@@H](CN(C)C(=O)CCC(F)(F)F)[C@H](C)CN([C@@H](C)CO)C(=O)c2cc(NC(=O)Nc3ccccc3)ccc2O1 | inactive |
| COc1ccc(S(=O)(=O)N(C)C[C@@H]2Oc3ccc(NC(=O)Nc4cc(Cl)cc(Cl)c4)cc3CC(=O)N([C@@H](C)CO)C[C@@H]2C)cc1Cl | active |
| COc1ccc(CNC(=O)C[C@H]2C[C@@H]3c4cc(NS(=O)(=O)c5ccc(F)cc5)ccc4O[C@@H]3[C@H](CO)O2)cc1 | inactive |
| COc1ccc(S(=O)(=O)N(C)C[C@@H]2OCc3cnnn3CCCC(=O)N([C@H](C)CO)C[C@@H]2C)cc1 | inactive |
| C[C@H]1CN([C@@H](C)CO)C(=O)c2cc(C#CC3(O)CCCC3)cnc2O[C@H]1CN(C)C(=O)Cc1ccncc1 | inactive |
| COc1cccc(-c2cnc3c(c2)C(=O)N([C@H](C)CO)C[C@H](C)[C@H](CN(C)S(=O)(=O)c2cccc(OC)c2)O3)c1 | inactive |
| C[C@H](CO)N1C[C@H](C)[C@H](CN(C)C(=O)Nc2ccccc2)Oc2ccc(NC(=O)CCN3CCOCC3)cc2CC1=O | inactive |
| Cc1ccc(S(=O)(=O)Nc2ccc3c(c2)CC(=O)N([C@@H](C)CO)C[C@@H](C)[C@@H](CN(C)S(=O)(=O)c2c(C)noc2C)O3)cc1 | inactive |

| Compound | cytotoxicity call |
| --- | --- |
| C[C@H]1CN([C@@H](C)CO)C(=O)Cc2cc(NC(=O)CCC(F)(F)F)ccc2O[C@@H]1CN(C)Cc1ccc(Cl)c(Cl)c1 | inactive |
| C[C@H](CO)N1C[C@H](C)[C@H](CN(C)Cc2ccc(C(F)(F)F)cc2)Oc2ccc(NC(=O)Nc3ccc4c(c3)OCO4)cc2C1=O | inactive |
| Cc1noc(C)c1S(=O)(=O)Nc1ccc2c(c1)C(=O)N([C@H](C)CO)C[C@H](C)[C@@H](CN(C)C(=O)Nc1ccccc1)OCCCC[C@H](C)O2 | inactive |
| C[C@@H]1CN([C@H](C)CO)C(=O)Cc2cc(NC(=O)C3CCCCC3)ccc2O[C@@H]1CN(C)Cc1ccc(Cl)c(Cl)c1 | inactive |
| C[C@H]1CN([C@@H](C)CO)C(=O)c2cc(NS(=O)(=O)c3cccs3)ccc2O[C@@H]1CN(C)C(=O)Nc1cccc2ccccc12 | inactive |
| C[C@H](CO)N1C[C@H](C)[C@@H](CN(C)C(=O)Nc2ccccc2)Oc2c(NS(=O)(=O)c3cn(C)cn3)cccc2C1=O | inactive |
| COC(=O)[C@H](Cc1ccccc1)N1CC(/C=C/C2CC2)=C[C@@H]1[C@@H](O)CCn1cc(-c2ccc(C(=O)NO)s2)nn1 | inactive |
| C[C@@H]1CN([C@@H](C)CO)C(=O)c2cc(NS(=O)(=O)c3ccccc3)ccc2O[C@@H](C)CCCCO[C@@H]1CN(C)S(=O)(=O)c1cn(C)cn1 | inactive |
| COc1ccc(S(=O)(=O)Nc2cccc3c2O[C@@H](CN(C)S(=O)(=O)c2cn(C)cn2)[C@H](C)CN([C@@H](C)CO)C3=O)cc1 | inactive |
| C[C@@H]1CN([C@H](C)CO)C(=O)Cc2cc(NC(=O)Cn3cnnn3)ccc2O[C@@H]1CN(C)S(=O)(=O)c1cn(C)cn1 | inactive |
| C[C@@H]1CCCCO[C@H](CN(C)S(=O)(=O)c2ccc(Cl)cc2)[C@H](C)CN([C@@H](C)CO)C(=O)c2cc(NC(=O)NC3CCCCC3)ccc2O1 | inactive |
| C[C@H](CO)N1C[C@H](C)[C@H](CN(C)C(=O)Nc2cccc3ccccc23)Oc2ccc(NC(=O)Nc3ccc4c(c3)OCO4)cc2C1=O | inactive |
| O=C1N[C@H](Cc2c[nH]c3ccccc23)COC(=O)[C@@H](Cc2ccc(F)cc2)CCC=CC[C@H]1CC(=O)N(CCO)Cc1ccccc1 | active |
| CO[C@H](C(=O)N(C)C[C@H]1OCc2ccccc2-c2c(n(C)c3ccccc23)C(=O)N([C@@H](C)CO)C[C@@H]1C)c1ccccc1 | inactive |
| C[C@@H]1CN([C@@H](C)CO)C(=O)Cc2cc(NC(=O)Nc3ccc(F)cc3)ccc2O[C@@H]1CN(C)C(=O)Nc1ccc(C(F)(F)F)cc1 | inactive |
| C[C@H]1CN([C@@H](C)CO)C(=O)c2cc(NS(=O)(=O)c3cn(C)cn3)ccc2O[C@H]1CN(C)C(=O)Nc1ccc2c(c1)OCO2 | inactive |
| Cc1ccc(S[C@]2(C(=O)NCc3ccccc3)CC(=O)N(Cc3ccccc3C(F)(F)F)[C@@H]2c2ccc(CO)cc2I)cc1 | inactive |
| Cc1noc(C)c1S(=O)(=O)N(C)C[C@H]1OCCCC[C@H](C)Oc2ccc(NS(=O)(=O)c3cn(C)cn3)cc2C(=O)N([C@@H](C)CO)C[C@@H]1C | inactive |
| C[C@@H]1CCCCO[C@H](CN(C)C(=O)Nc2ccc(C(F)(F)F)cc2)[C@@H](C)CN([C@H](C)CO)C(=O)c2cc(NC(=O)Nc3ccc(F)cc3)ccc2O1 | active |
| COc1ccc2c3c([nH]c2c1)[C@H](CO)N(C[C@]13CCN(CC1)C(=O)c1cccnc1)C(=O)c1cccnc1 | inactive |
| C[C@@H]1CN([C@H](C)CO)C(=O)c2cc(NC(=O)Nc3ccc(C(F)(F)F)cc3)ccc2O[C@@H](C)CCCCO[C@H]1CN(C)Cc1ccc2c(c1)OCO2 | active |
| C[C@@H]1CN([C@H](C)CO)C(=O)c2cc(NC(=O)Nc3ccc(F)cc3)ccc2O[C@@H](C)CCCCO[C@H]1CN(C)S(=O)(=O)c1ccc(Cl)cc1 | active |

| Compound | cytotoxicity call |
| --- | --- |
| C=CCCN(CC#C[C@H]1Oc2ccccc2S(=O)(=O)N2CCC[C@@H]12)S(=O)(=O)c1ccc(C)cc1 | active |
| C[C@@H]1CN([C@@H](C)CO)C(=O)Cc2cc(NC(=O)Nc3ccccc3)ccc2O[C@H]1CN(C)C(=O)Nc1cccc2ccccc12 | inactive |
| C[C@@H]1CCCCO[C@@H](CN(C)S(=O)(=O)c2cccs2)[C@H](C)CN([C@@H](C)CO)C(=O)c2cc(NC(=O)Nc3ccccc3)ccc2O1 | inactive |
| C[C@@H]1CN([C@H](C)CO)C(=O)c2cccc(NC(=O)c3ccc(-c4nccs4)cc3)c2O[C@H]1CN(C)Cc1ccc(Cl)c(Cl)c1 | inactive |
| C[C@@H]1CCCCO[C@@H](CN(C)Cc2ccc(Cl)c(Cl)c2)[C@@H](C)CN([C@H](C)CO)C(=O)c2cc(NS(C)(=O)=O)ccc2O1 | inactive |
| C[C@H]1CN([C@@H](C)CO)S(=O)(=O)c2ccc(C#Cc3cccc(F)c3)cc2O[C@H]1CN(C)CC1CC1 | inactive |
| C[C@H](CO)N1C[C@H](C)[C@H](CN(C)CC2CCCCC2)Oc2ccc(NC(=O)Nc3cccc4ccccc34)cc2C1=O | inactive |
| C[C@H](CO)N1C[C@H](C)[C@H](CN(C)Cc2ccc(Cl)c(Cl)c2)OCCCC[C@H](C)Oc2ccc(NC(=O)Nc3ccc(C(F)(F)F)cc3)cc2C1=O | active |
| CC(C)NC(=O)N(C)C[C@H]1Oc2ccc(NC(=O)Nc3ccc4c(c3)OCO4)cc2C(=O)N([C@@H](C)CO)C[C@@H]1C | inactive |
| COc1cccc(S(=O)(=O)Nc2ccc3c(c2)[C@@H]2C[C@@H](CC(=O)NCC(F)(F)F)O[C@@H](CO)[C@@H]2O3)c1 | inactive |
| C[C@H]1CN([C@@H](C)CO)C(=O)c2cc(NS(C)(=O)=O)ccc2O[C@H]1CN(C)Cc1ccc(C(=O)Nc2ccccc2N)cc1 | inactive |
| C[C@@H]1CCCCO[C@@H](CN(C)C(=O)Cc2ccccc2)[C@H](C)CN([C@@H](C)CO)C(=O)c2cc(NC(=O)Nc3ccccc3)ccc2O1 | inactive |
| Cc1ccc(S(=O)(=O)Nc2ccc3c(c2)C(=O)N([C@@H](C)CO)C[C@@H](C)[C@@H](CN(C)C(=O)NC(C)C)O3)cc1 | inactive |
| O=C(C[C@@H]1CC=CCCC(=O)OC[C@H](Cc2c[nH]c3ccccc23)NC1=O)N[C@@H](CO)Cc1ccccc1 | inactive |
| COc1ccc(CN(C)C[C@H]2Oc3c(NC(=O)c4cc(C)nn4C)cccc3C(=O)N([C@@H](C)CO)C[C@@H]2C)cc1 | inactive |
| C[C@@H]1CCCCO[C@@H](CN(C)C(=O)Nc2ccc(C(F)(F)F)cc2)[C@H](C)CN([C@H](C)CO)C(=O)c2cc(NS(=O)(=O)c3ccccc3)ccc2O1 | active |
| COCC#Cc1ccc([C@@H]2[C@H](CO)N3C(=O)CN(C(=O)c4ccncc4)C[C@@H]23)cc1 | inactive |
| C[C@@H]1CN([C@H](C)CO)C(=O)c2cc(NC(=O)Nc3cccc4ccccc34)ccc2O[C@@H](C)CCCCO[C@H]1CN(C)Cc1ccc(C(F)(F)F)cc1 | inactive |
| CN[C@@H]1[C@@H](O)[C@@H](O[C@@H]2[C@@H](O)[C@H](O[C@H]3OC(CN)=CC[C@H]3N)[C@@H](N)C[C@H]2N)OC[C@]1(C)O | inactive |
| CC(=O)N1[C@H](Cn2cncn2)C[C@H]2CN(C(N)=O)CC[C@H]21 | inactive |
